Hit rate of the full screen: of about 68,000 compounds, about 2,700 (4%) showed an effect of 50% or more. The full list was thinned out, with strong results kept by preference.
Each compound was assayed on Plasmodium berghei (assay: Screen against P. berghei liver stage (PbLuc), transformed with Luciferase, at 2uM). Details: tested at 2 uM.
Type: functional, HepG2

| SMILES | INHIBITION [%] |
| --- | --- |
| c1cnc(N2CCC(OCCN3CCCCC3)C2)nc1 (stereo not drawn) | 56.47 |
| Cc1cc(-c2nc(-c3ccccn3)nn2C2CCN(C)CC2)nc(C)n1 | 14.19 |
| O=C(c1ccc(-c2nc[nH]n2)cc1)N1CC[C@H](CO)[C@@H](O)C1 | -94.13 |
| Cc1nc(CCCC(=O)Nc2cccc(N3CCNC3=O)c2)cs1 | -33.58 |
| c1cn2c(n1)CN(C1CCOCC1)CC(CN1CCCC1)C2 (stereo not drawn) | 29.95 |
| CCc1nc(C2CCCN(C(=O)c3cccc(C(N)=O)c3)C2)no1 (stereo not drawn) | -12.41 |
| CCOc1cc2c(cc1CNC(Cc1cccs1)c1nccs1)OCO2 (stereo not drawn) | -52.9 |
| O=C(Cc1ccon1)NC1CCCN(c2ccccc2F)C1=O (stereo not drawn) | 28.73 |
| O=C(Nc1ccccc1)[C@H]1O[C@H](CCN2CCNCC2)CC[C@@H]1O | 51.81 |
| CCN(CCN(C)C)c1nc(CCN)nc2sc(C)c(C)c12 | -6.77 |
| COCCCN1CC2(CCC1=O)CCN(Cc1cc(C)no1)CC2 | -7.23 |
| CC(C)CCN1C[C@@H]2C[C@H](C(=O)Nc3cccnc3)[C@H](C1)O2 | 26.76 |
| Cc1cc(C2CCC2)nc(NCCC23CCCN2CCC3)n1 | -44.93 |
| O=C(C1CCCCC1)N1CCC2(CCCN2CC2CC2)CC1 | 24.15 |
| Cn1cc(CN2CC[C@H]3O[C@H](C(=O)Nc4cnccn4)CC[C@H]32)cn1 | -20.89 |
| Cc1nc(NC(=O)N2CCCC(N(C)C)C2)nn1C (stereo not drawn) | 15.68 |
| CN(C)S(=O)(=O)N1C[C@H]2CC[C@@H](C1)N(Cc1ccc(F)c(F)c1)C2 | 53.12 |
| CC(Cc1ccccc1F)NC(=O)CCC1=NC(=C2N=CN=N2)NO1 (stereo not drawn) | 24.12 |
| COc1ccc(C2CC(=O)NCc3nc4ccccn4c32)cn1 (stereo not drawn) | 54.3 |
| CCc1nc2n(n1)CC(NCc1nc(-c3cccnc3)no1)CC2 (stereo not drawn) | 41.71 |
| O=C(NCc1cncc2c1CCN(CC1CCOC1)C2)c1ccco1 (stereo not drawn) | 7.33 |

| SMILES | INHIBITION [%] |
| --- | --- |
| O=C(COc1coc(CN2CCCCC2)cc1=O)NCc1ccccc1 | -11.78 |
| O=C(NCc1nnc2n1CCCC2)c1ccc(C2CCCO2)s1 (stereo not drawn) | 29.22 |
| CN(C)C(=O)CCS(=O)(=O)Cc1cc(Cl)c2c(c1)OCCO2 | 48.21 |
| Cn1cccc1C(=O)NC[C@H]1C[C@@H]2CN(C(=O)c3ccco3)C[C@@H]2O1 | 6.8 |
| Cc1ccc(CN(Cc2ccccn2)C(=O)C2CCCCCN2C)s1 (stereo not drawn) | -42.41 |
| CC(C)c1ocnc1C(=O)N1CCCC(c2ccn[nH]2)C1 (stereo not drawn) | 70.81 |
| CS(=O)(=O)CCN1CCSCC1c1ccc(Cl)cc1 (stereo not drawn) | 5.28 |
| Cc1cnc(N)c(C(=O)C2CCN(C(=O)c3ccccc3F)CC2)c1 | 21.37 |
| COc1ccccc1CN1C[C@@H](F)[C@@H](OCc2nc3ncccc3[nH]2)C1 | 55.57 |
| CSc1nnc(C2CCN(C(=O)N3CCCC3)CC2)n1C | 5.83 |
| CS(=O)(=O)N1CCC(c2nnc(Cn3ccnc3)n2C2CC2)CC1 | -13.72 |
| CN(CC1Cc2ccccc2CN1C)C(=O)CSc1nccn1C (stereo not drawn) | 53.61 |
| Fc1ccc(CN2CCC(c3n[nH]c4ncccc34)CC2)cc1F | 19.51 |
| CCOc1cc(CN[C@@H]2COC[C@H]2Cc2cc(C)no2)ccc1O | 33.64 |
| Cc1ccc(CN2C(=O)CCC23CCC(NC2CCOC2)CC3)cc1 (stereo not drawn) | 29.85 |
| Fc1cccc(N2CCCC3(C2)CN(c2ncccn2)CCO3)c1 (stereo not drawn) | 39.9 |
| Cc1ccnc(NC(=O)c2c(C)oc(C)c2C)c1 | -18.78 |
| O=C1CCN(C(=O)C2(c3ccc(F)cc3)CCCC2)CCN1 | 37.18 |
| CC(=O)N1CCC(c2cnc(-c3c(C)nn(C)c3C)cn2)CC1 | 34.06 |
| CCOc1nnc(CN2CCCC(c3nc4ccccc4[nH]3)C2)s1 (stereo not drawn) | 53.63 |
| Cc1cc2nc(CO[C@H]3CN(C4CCC4)C[C@H]3F)[nH]c2cc1C | 46.17 |

| SMILES | INHIBITION [%] |
| --- | --- |
| Cc1ccc(-c2ncc(C(=O)N3CCCC(CCN)C3)c(O)n2)cc1 (stereo not drawn) | 41.07 |
| CN(C)C(=O)C1CCC2(CCN(Cc3cnn(C)c3)CC2)C1 (stereo not drawn) | 9.65 |
| COc1ccnc(NC2CCN(CC(=O)N3CCCC3)CC2)n1 | 72.05 |
| COc1ccccc1CC1CCCN(C(=O)c2cn[nH]c2C)C1 (stereo not drawn) | -62.85 |
| Cc1ccc(N2C[C@H]3CCN(Cc4ccncc4)C[C@H]3C2)nn1 | 16.63 |
| O=c1[nH]c(NCCO)nc2c1C1(CCCC1)Cc1ccccc1-2 | -29.21 |
| CCCC(=O)N(C)c1cccc2ncccc12 | 28.14 |
| CCn1cnnc1CNC(=O)N1CCOCC1 | 27.31 |
| CC(C)CN1CCC2(CCN(CC3CC3)CC2)C1=O | 16.25 |
| Cc1cnc(N2C[C@@H]3[C@@H](C2)OCC(=O)N3CCN(C)C)nc1 | 30.58 |
| CCNC(=O)[C@@H]1C[C@H](NC(=O)c2cc(=O)[nH]c3ccc(C)cc23)CN1C | 24.44 |
| COc1cccc(C2CC(=O)Nc3c2c(=O)n(C)c2ncnn32)c1 (stereo not drawn) | 15.49 |
| CN(C)CCC1CCN(Cc2ccn(C)c(=O)c2)CC1 | 16.84 |
| CS(=O)(=O)N1CC2(CCCN(CC3CC3)C2)Cc2ccccc21 (stereo not drawn) | 34.09 |
| CC1CCc2nc(O)c(C(=O)NCc3ccncc3)cc2C1 (stereo not drawn) | 1.06 |
| Cc1csc(CN(CC2CCCO2)C(=O)c2cccnc2C)n1 (stereo not drawn) | -5.92 |
| Cc1cc(C[S+]([O-])CC(=O)NCc2cccc(Cl)c2)no1 (stereo not drawn) | -11.2 |
| CN(C)C(=O)C1(CCCc2ccncc2)CCCN1 (stereo not drawn) | 54.82 |
| CC1CCc2nc(O)c(C(=O)NCCN(C)C)cc2C1 (stereo not drawn) | 27.24 |
| CCC1c2ccsc2CCN1C(=O)NCc1cccnc1OC (stereo not drawn) | 66.27 |
| O=C1CC(c2ccccc2)c2c(n3ccsc3nc2=O)N1 (stereo not drawn) | 73.66 |
